Set-up in all cases: scale not given: direction of the effect not stated beside the values
For experiment [1], the target named is Protein translocase subunit SecA (Escherichia coli (strain K12)) (UniProt P10408). As to the kind of experiment: Assay to Identify E. coli SecA ATPase Inhibitors. The experiment is classed as functional. The settings on record: 30 µM.
Experiment [2] has as its target T1, Ubiquitin-activating enzyme e1, putative (Leishmania donovani (strain BPK282A1)) (UniProt E9BSI1).
T1 sequence (whole entry): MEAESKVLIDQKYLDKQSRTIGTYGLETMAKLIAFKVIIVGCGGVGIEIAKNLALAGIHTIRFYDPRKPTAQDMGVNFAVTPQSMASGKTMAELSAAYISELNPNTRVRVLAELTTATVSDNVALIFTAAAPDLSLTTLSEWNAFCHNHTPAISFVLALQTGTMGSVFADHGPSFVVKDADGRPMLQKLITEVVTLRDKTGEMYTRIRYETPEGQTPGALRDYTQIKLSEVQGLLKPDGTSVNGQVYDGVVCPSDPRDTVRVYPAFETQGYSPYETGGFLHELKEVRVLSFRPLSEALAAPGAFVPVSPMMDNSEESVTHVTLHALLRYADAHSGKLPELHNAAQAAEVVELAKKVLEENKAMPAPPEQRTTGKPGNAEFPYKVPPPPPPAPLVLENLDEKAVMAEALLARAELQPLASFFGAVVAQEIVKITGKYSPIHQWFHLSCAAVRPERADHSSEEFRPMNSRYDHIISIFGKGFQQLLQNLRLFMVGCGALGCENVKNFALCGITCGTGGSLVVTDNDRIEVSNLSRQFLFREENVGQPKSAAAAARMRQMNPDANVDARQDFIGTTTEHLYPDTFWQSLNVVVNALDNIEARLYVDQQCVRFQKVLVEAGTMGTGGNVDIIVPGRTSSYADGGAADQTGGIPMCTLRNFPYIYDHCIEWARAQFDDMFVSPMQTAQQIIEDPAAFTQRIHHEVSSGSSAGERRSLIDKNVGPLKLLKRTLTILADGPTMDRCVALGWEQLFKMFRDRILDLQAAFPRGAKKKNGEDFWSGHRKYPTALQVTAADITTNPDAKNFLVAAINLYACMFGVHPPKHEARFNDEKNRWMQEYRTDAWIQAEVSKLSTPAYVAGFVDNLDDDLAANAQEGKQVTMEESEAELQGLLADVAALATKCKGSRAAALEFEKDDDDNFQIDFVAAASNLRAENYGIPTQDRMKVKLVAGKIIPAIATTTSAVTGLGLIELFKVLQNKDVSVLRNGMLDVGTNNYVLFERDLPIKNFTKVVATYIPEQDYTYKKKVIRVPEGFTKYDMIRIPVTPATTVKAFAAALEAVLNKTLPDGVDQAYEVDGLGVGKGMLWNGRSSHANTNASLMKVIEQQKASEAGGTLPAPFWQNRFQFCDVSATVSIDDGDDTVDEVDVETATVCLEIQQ
The experiment in a line: Leishmania donovani Ubiquitin Activating Enzyme (LdE1). The experiment is classed as functional. Particulars: 30 µM.

Experiment [3] has as its target AMP-activated protein kinase, AMPK (Homo sapiens) (UniProt P54646+O43741+P54619+Q9UGJ0+Q9Y478+Q13131+Q9UGI9). The experiment in a line: AMP-dependent Kinase enzyme assay. An in vitro enzyme assay that detects ADP turnover that is directly proportional to AMPK activity. This uses naive AMPK that is activated during the assay with MK-8722. The experiment is classed as functional. Particulars: 30 µM.

In experiment [4] the target is Sialic acid-binding Ig-like lectin 9 (Homo sapiens) (UniProt Q9Y336). As to the kind of experiment: Hs-Siglec9 ALPHAscreen SOP 20170721. The settings on record: 10 µM. For orientation: Bead proximity is the source of the signal in Alpha formats.
A further experiment deals with Trypanosoma cruzi. The experiment in a line: Trypanosoma cruzi phosphomannomutase and mannose-1-phosphate guanylyltransferase assay. The experiment is classed as functional. The settings on record: 10 µM.
In experiment [5] the target is T2, Arginase-2, mitochondrial (Homo sapiens) (UniProt P78540).
T2 sequence (whole entry): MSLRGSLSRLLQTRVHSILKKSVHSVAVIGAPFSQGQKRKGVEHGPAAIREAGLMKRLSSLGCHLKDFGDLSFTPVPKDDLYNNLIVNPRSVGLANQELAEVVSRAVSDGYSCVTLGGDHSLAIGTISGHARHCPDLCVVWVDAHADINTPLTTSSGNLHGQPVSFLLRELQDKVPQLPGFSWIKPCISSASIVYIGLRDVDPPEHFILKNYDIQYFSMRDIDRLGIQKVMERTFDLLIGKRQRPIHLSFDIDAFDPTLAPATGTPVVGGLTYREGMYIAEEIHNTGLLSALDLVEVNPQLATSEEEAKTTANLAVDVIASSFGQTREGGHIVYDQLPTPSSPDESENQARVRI
The experiment in a line: in vitro enzyme assay to detect the production of urea directly proportional to the activity of Arginase II. Also: in the data most compounds retested in dose-response had high values. The experiment is classed as functional. The settings on record: 33.3 µM.

Experiment [6] deals with T3, Proteasome subunit beta (Trypanosoma cruzi) (UniProt O96673).
T3 sequence (whole entry): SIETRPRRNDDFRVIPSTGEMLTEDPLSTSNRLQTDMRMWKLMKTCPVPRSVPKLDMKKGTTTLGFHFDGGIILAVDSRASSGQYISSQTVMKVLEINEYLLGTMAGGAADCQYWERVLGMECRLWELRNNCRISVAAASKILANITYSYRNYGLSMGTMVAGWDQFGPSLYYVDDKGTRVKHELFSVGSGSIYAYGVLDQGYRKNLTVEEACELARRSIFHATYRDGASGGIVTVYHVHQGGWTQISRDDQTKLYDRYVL
As to the kind of experiment: Trypanosoma cruzi proteasome chymotrypsin-like activity (TcProtChymo) assay. Also: in the data most compounds retested in dose-response had high values. The format is functional. The settings on record: 9.37 µM.

The species named for a further experiment is Homo sapiens. The experiment in a line: To identify inhibition of the IFN signalling (Jak-Stat) pathway via expression of an eGFP reporter gene under the control of an IFN-stimulated response element (ISRE) containing MxA promoter. The format is functional. The settings on record: 30 µM.
In experiment [7] the target is T4, Tyrosyl-tRNA synthetase, putative (Trypanosoma cruzi (strain CL Brener)) (UniProt Q4DSP6).
T4 sequence (whole entry): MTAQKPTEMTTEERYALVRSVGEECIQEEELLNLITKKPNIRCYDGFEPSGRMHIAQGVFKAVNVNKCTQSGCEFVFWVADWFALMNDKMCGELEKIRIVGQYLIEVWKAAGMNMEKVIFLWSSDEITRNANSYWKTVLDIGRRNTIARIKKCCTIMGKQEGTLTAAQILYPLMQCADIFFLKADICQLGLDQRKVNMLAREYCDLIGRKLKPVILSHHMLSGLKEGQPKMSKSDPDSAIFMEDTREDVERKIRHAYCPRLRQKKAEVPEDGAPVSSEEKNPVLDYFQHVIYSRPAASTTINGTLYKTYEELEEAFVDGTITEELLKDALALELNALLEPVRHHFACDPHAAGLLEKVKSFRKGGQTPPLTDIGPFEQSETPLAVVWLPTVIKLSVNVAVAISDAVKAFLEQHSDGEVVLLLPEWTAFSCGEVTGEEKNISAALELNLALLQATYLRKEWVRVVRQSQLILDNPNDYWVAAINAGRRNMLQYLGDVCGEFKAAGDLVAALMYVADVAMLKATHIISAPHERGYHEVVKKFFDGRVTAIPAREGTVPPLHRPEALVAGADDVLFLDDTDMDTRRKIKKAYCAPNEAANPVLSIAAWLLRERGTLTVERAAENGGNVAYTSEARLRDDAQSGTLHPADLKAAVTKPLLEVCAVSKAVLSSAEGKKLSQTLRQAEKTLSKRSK
The experiment in a line: Trypanosoma cruzi tyrosyl tRNA synthetase (TcYRS) _High Tyrosine SOP. Also: in the data most compounds retested in dose-response had high values. The experiment is classed as functional. Particulars: 30 µM.

The target of experiment [8] is T4, Tyrosyl-tRNA synthetase, putative (Trypanosoma cruzi (strain CL Brener)). As to the kind of experiment: Trypanosoma cruzi tyrosyl tRNA synthetase (TcYRS) SOP. Particulars: 30 µM. The format is functional.
The target in experiment [9] is Chromo domain-containing protein 1 (Saccharomyces cerevisiae (strain ATCC 204508 / S288c) (Baker's yeast)) (UniProt P32657). As to the kind of experiment: ScCHD-1 Enzyme Inhibition Assay. Also: in the data most compounds retested in dose-response had high values. The experiment is classed as functional. Particulars: 30 µM.

For some of these results: Entries with a potency or affinity are not part of this list.

Among the data in ChEMBL document CHEMBL3988442, “University of Dundee, Small-Polar-MMV Screening Library” (2021) are Percent Effect values, retold here.

Sialic acid-binding Ig-like lectin 9 (Homo sapiens), sequence (Q9Y336 whole entry): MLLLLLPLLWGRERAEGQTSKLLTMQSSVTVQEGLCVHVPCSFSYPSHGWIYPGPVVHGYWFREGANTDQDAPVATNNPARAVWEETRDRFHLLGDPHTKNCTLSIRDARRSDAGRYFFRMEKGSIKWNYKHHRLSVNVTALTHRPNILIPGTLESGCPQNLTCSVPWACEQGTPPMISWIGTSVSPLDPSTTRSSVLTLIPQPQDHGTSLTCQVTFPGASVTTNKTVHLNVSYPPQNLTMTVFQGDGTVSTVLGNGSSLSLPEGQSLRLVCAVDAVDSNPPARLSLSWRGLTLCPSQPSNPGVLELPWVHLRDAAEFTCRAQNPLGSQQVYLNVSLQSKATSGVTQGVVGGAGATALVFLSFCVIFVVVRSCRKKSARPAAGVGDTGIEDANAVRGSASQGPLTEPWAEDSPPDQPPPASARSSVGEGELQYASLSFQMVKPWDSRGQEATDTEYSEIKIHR
Protein translocase subunit SecA (Escherichia coli (strain K12)), sequence (P10408 whole entry): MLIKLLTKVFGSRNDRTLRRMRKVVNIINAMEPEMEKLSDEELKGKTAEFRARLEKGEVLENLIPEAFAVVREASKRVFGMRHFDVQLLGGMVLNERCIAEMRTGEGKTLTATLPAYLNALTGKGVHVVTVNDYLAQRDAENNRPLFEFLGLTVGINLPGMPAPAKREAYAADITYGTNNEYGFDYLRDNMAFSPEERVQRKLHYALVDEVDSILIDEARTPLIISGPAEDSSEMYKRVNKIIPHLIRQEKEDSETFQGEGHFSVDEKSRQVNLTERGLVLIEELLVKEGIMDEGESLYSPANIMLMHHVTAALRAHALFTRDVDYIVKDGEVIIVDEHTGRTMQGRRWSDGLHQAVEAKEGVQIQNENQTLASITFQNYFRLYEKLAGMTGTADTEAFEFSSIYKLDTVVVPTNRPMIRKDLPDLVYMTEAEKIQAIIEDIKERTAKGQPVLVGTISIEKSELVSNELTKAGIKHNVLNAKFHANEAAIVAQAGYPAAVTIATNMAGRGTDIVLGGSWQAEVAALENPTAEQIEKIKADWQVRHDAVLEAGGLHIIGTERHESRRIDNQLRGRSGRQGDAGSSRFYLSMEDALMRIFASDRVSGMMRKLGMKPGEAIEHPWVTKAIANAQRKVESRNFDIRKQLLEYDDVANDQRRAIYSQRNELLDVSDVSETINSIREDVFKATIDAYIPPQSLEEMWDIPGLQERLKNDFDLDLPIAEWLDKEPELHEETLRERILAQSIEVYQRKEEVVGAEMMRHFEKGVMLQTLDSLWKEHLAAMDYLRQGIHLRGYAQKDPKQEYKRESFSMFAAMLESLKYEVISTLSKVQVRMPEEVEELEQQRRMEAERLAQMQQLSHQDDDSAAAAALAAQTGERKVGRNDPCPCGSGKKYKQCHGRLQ
Chromo domain-containing protein 1 (Saccharomyces cerevisiae (strain ATCC 204508 / S288c) (Baker's yeast)), sequence (P32657 whole entry, the tested form may be a part): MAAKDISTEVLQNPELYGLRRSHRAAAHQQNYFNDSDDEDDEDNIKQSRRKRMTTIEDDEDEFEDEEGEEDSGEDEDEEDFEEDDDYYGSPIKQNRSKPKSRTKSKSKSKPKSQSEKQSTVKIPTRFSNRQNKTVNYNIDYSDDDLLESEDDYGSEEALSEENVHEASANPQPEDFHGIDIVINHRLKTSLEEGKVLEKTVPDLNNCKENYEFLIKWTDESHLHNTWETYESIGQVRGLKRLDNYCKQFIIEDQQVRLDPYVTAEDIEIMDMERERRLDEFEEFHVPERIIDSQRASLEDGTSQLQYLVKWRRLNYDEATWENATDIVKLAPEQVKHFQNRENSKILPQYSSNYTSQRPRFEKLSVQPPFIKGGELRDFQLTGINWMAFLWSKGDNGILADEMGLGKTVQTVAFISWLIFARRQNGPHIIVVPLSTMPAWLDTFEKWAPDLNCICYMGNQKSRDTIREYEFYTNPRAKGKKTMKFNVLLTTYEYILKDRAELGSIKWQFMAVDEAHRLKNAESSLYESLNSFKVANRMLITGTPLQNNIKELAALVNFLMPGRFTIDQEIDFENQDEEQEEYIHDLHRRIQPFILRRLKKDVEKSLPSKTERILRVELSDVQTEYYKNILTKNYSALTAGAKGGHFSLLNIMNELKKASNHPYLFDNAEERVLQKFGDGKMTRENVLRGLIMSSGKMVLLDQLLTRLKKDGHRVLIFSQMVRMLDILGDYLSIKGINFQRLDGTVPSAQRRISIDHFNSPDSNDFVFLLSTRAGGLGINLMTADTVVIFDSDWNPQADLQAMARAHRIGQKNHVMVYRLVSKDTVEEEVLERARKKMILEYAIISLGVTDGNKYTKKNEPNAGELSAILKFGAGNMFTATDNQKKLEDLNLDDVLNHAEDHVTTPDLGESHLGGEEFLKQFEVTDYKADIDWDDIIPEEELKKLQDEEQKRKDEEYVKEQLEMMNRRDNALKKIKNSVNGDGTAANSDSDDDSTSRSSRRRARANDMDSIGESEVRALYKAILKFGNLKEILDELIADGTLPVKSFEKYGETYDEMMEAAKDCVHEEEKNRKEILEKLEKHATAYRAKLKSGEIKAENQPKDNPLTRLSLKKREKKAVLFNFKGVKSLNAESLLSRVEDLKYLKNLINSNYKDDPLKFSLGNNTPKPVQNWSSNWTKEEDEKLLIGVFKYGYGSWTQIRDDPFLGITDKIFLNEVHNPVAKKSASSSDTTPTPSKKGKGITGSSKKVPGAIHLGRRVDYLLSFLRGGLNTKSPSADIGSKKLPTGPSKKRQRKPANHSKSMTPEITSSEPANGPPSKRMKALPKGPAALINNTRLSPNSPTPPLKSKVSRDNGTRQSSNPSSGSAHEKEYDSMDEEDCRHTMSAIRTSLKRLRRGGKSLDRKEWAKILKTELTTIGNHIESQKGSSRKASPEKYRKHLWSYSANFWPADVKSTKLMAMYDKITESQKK

As to `Cc1cnc(NC(=O)c2ccc(-n3ncc(C#N)c3N)cc2)s1`, the Percent Effect in [1] was -5.51%; in [2] it was 7.59%; in [3] it was 14.4%; in experiment [4], 4.78%; with Trypanosoma cruzi, -6.33%; in [5], -4.18%. Moreover, the Percent Effect is 5.49% in experiment [6]; 29% in the experiment listed under Homo sapiens; 11.3% in experiment [7]; 24.1% in experiment [8]; -2.52% in experiment [9].

As for `O=C(NCc1cccs1)C1CN(C(=O)c2cccs2)CC12CCOCC2` (stereo not drawn), the Percent Effect was -3.46% in experiment [1]; 8% in experiment [2]; 5.07% in [3]; 1.33% in experiment [4]; 0.193% in the experiment on Trypanosoma cruzi; -43.5% in [5]. The Percent Effect in [6] is 14.4%; in the experiment filed under Homo sapiens, -4.96%; in experiment [7] it was 2.08%; in [8] it was -312%; in [9], -2.49%.

In the case of `CC(C)N1Cc2c(C(=O)N3CCOCC3)nn(C)c2C1`, the Percent Effect in experiment [1] was -3.37%; in experiment [2], -2.7%; in experiment [3] it was 4.04%; in [4], 1.67%; in the experiment on Trypanosoma cruzi it was -1.66%; in experiment [5] it was 0.955%. Moreover, the Percent Effect in experiment [6] is 17.3%; in the experiment filed under Homo sapiens, -39.2%; in experiment [7], -1.08%; in experiment [8] it was 5.13%; in experiment [9], 4.29%.

Regarding `c1coc(CN2CCCC3(COCCN(Cc4c[nH]nn4)C3)C2)c1` (stereo not drawn), the Percent Effect was -3.44% in experiment [1]; 8% in experiment [2]; 2.62% in experiment [3]; 8.5% in [4]; -0.193% with Trypanosoma cruzi; -23.1% in [5]. For the same compound, the Percent Effect in [6] was 10.9%; in the experiment listed under Homo sapiens it was -4.99%; in experiment [7], 7.29%; in experiment [8], 10%; in experiment [9] it was -7.03%.

As for `COC[C@@]12CCO[C@@H]1CCN(Cc1ccccc1F)C2`, the Percent Effect was -2.12% in [1]; 11% in experiment [2]; -5.09% in experiment [3]; 8.1% in experiment [4]; 5.75% with Trypanosoma cruzi; -2.79% in experiment [5]. The Percent Effect in experiment [6] is 10.5%; in the experiment filed under Homo sapiens, 3.87%; in experiment [7] it was 4.17%; in experiment [8], 8.64%; in experiment [9], -4.87%.

Turning to `CCOc1ccc(C#N)cc1NCC(=O)Nc1cc(F)ccc1F`, the Percent Effect in experiment [1] is -4.77%; in experiment [2], -12.7%; in [3], -7.04%; in [4] it was -0.166%; in the experiment with Trypanosoma cruzi, 4.63%; in [5], -29.7%. Also, the Percent Effect is 3.19% in [6]; -7.08% in the experiment listed under Homo sapiens; 7.39% in experiment [7]; 24.1% in [8]; 18.3% in experiment [9].

Regarding `COCC(=O)NC1CC2(CCN(Cc3ccco3)CC2)c2ccccc21` (stereo not drawn), the Percent Effect in [1] was -1.45%; in experiment [2] it was 2.7%; in [3], -1.83%; in experiment [4], 3.44%; in the experiment on Trypanosoma cruzi, -7.92%; in experiment [5] it was 2.23%. For the same compound, the Percent Effect in [6] is 24.2%; in the experiment filed under Homo sapiens, 4.53%; in experiment [7], 2.16%; in [8], 5.13%; in experiment [9], -3.97%.

Regarding `COc1ccc(NC(C)C(=O)NCCc2cccs2)cc1F` (stereo not drawn), the Percent Effect in [1] is -7.72%; in experiment [2] it was -2.74%; in experiment [3] it was -49.8%; in experiment [4] it was 6.34%; with Trypanosoma cruzi, -3.92%; in experiment [5], 0%. Besides, the Percent Effect in experiment [6] was 15.3%; in the experiment filed under Homo sapiens, 14.2%; in experiment [7], -1.07%; in experiment [8], -5%; in [9], -3.93%.
